From PubChem BioAssay AID624002 (National Center for Advancing Translational Sciences (NCATS), 2012) come the findings set out here.

The target of this assay is Isocitrate dehydrogenase [NADP] cytoplasmic (Homo sapiens) (UniProt O75874). Kind of assay: qHTS for Inhibitors of mutant isocitrate dehydrogenase 1 (IDH1): Confirmation of Cherrypicks. Further: nearly all actives have a fitted effect of over 50% in size. The note with it: IDH1 R132H enzyme, NADPH diaphorase/resazurin fluorescence. From the text:
Malignant glioblastomas (WHO grade IV), including primary and secondary glioblastomas, are among the most lethal with a median survival of one year, and unfortunately they are also the most prevalent type of brain tumors. By and large the standard of care of gliomas remains the use of the oral alkylating agent temozolomide and radiotherapy following surgical tumor resection. There is an urgent unmet medical need for novel therapeutics for gliomas. IDH mutations occur in up to 70% of grade II-IV secondary glioblastomas, and IDH1 R132H is the most prevalent mutation. […] Wild-type IDH1 catalyzes the conversion of isocitrate to -ketoglutarate with the concomitant reduction of NADP+ to NADPH. […] Inhibition of the IDH1 R132H enzymatic reaction leads to an increase in the amount of NADPH relative to a DMSO control and a concomitant increase in the fluorescence of the diaphorase/resazurin enzyme product resorufin at 590 nm. […]
Enzyme buffer was dispensed into black, solid 1536-well plates at 3 microL/well in 20 mM Tris buffer, pH 7.5, containing final concentrations of 10 mM MgCl2, 20 mM NaCl, 0.001% Tween20, 0.05% BSA, 2 mM beta-ME and 5.2 nM IDH1 R132H. […] The inherent compound fluorescence was measured at this point at 590 nm on a ViewLux plate reader (Ex 525, Em 598, bodipy filter). […] The %Activity was determined from the corrected fluorescence values. […]
(In general: In qHTS, concentration-response curves come from the screen itself.)

Some of the results follow. Records with an inconclusive call do not appear. Activity calls are given as the source filed them. The call rests on the fitted dose curve; in most records, active means well fitted inhibition curve with a large enough effect; inconclusive means small, poorly fitted or top-dose-only effect; inactive means no such curve, though single readings can be large or run the other way.
Potency means the concentration at half of the fitted maximal effect.

Chain of Isocitrate dehydrogenase [NADP] cytoplasmic (Homo sapiens) (O75874 whole entry R132H, stated change not applied): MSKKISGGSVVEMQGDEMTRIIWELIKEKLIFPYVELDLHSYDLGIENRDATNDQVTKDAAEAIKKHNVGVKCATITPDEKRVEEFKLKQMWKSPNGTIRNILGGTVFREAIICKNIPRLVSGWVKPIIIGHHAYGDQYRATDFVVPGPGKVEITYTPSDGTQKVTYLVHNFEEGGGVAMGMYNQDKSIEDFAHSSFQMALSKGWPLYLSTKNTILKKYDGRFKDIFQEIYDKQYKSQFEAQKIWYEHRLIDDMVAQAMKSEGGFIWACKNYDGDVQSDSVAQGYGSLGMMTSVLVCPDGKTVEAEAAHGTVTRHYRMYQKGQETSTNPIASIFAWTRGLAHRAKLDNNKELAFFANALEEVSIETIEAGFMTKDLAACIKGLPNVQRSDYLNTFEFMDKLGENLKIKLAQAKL

Take `CC(C)(C)c1ccc(S(=O)(=O)Nc2ccc(O)c(Sc3nc4ccccc4s3)c2)cc1`: the Potency was 15.8 µM (active).
